# Most compounds without a hit are left out; they make up all but 2.7% or so of the library.
# MPTP inh: permeability transition pore inhibition. inhibition, % at 10 µM. AID 602449. 1.4% of 360,000 active. isolated mouse mitochondria, Ca2+ swelling absorbance, 30 min;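 active means inhibition of 50% or more, scaled per plate between neutral and stimulator controls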;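 further: 0% = DMSO wells given calcium and 100% = 1 mM EGTA wells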
# H9c2 TAG inh: reduces triacylglycerol accumulation in H9c2 cells. 0.66% of 230,000 active. Nile Red lipid (TAG) fluorescence; cells loaded with 200 µM oleic acid. inhibition, % at 12.5 µM;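 active means pattern-corrected inhibition of lipid staining of at least 50% with the nuclear-stain viability signal not falling by more than 50%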;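 further: 0% = DMSO wells and 100% = triacsin C control wells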
# NadD block: inhibitors of Staphylococcus aureus NadD; purified NadD enzyme, colorimetric absorbance read-out; inhibition, % at 20 µM; 0.78% of 360,000 active; AID 602399; in the data active means inhibition above about 26%
# aDG glyco act: increases alpha dystroglycan glycosylation; 0.22% of 360,000 active; Pro5-aDG cells, alpha-DG glycosylation AlphaScreen (IIH6); 0% Pro5, 100% B10-LARGE cell signal; activation, % at 10 µM; AID 624168;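 active means activation of at least 8% versus controls, or a plate z-score of at least 8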;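 further: Pro5 are CHO cells carrying HIG-tagged alpha-DG that lacks glycosylation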
# Rh123 counter: membrane potential counter-screen of mitochondrial pore inhibitors; inhibition, % at 10 µM; 78% of 5,000 active; shares compounds with MPTP inh; isolated mitochondria, Rhodamine 123 fluorescence; in the data active means inhibition above about 22%;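 further: 0% = DMSO vehicle and 100% = positive control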
# MPTP swell DR: MPTP inhibition, dose response swelling confirmation. IC50, µM. 58% of 780 active. isolated mitochondria swelling, absorbance. shares compounds with MPTP inh. AID 651561; in the data active means IC50 below about 20 µM
# MPTP cs DR: active in counter-screen for permeability transition pore inhibitors. shares compounds with MPTP inh. isolated mitochondria counterscreen, fluorescence read-out. IC50, µM. 49% of 780 active. AID 651564; in the data active means IC50 below about 80 µM
# Numbers without * were called inactive; . = no result given.
SMILES,MPTP inh,H9c2 TAG inh,NadD block,aDG glyco act,Rh123 counter,others
C[C@H](CO)N1C[C@H](C)[C@H](CN(C)S(=O)(=O)c2cccs2)Oc2ncc(-c3cc4ccccc4o3)cc2C1=O,-1,24,5,0,.,
CC1CCCCC12NC(=O)N(CC(=O)N1CCN(S(=O)(=O)c3ccc(Cl)s3)CC1)C2=O (configuration not stated),-1,-11,3,0,.,
COc1ccccc1N1CCCSC1=Nc1ccccc1,-1,-3,7,0,.,
O=C(/C=C/c1ccc([N+](=O)[O-])cc1)OCC(=O)N1CCCC1,0,-1,2,0,.,
CCOC(=O)Cc1csc(NC(=O)CSc2nc(=O)[nH]c3c2CCCC3)n1,-2,-12,-2,0,.,
O=C(O)c1cc(O)c2c(c1)[C@@H]([C@H]1c3cc(C(=O)O)cc(O)c3C(=O)c3c(O[C@@H]4O[C@H](CO)[C@@H](O)[C@H](O)[C@H]4O)cccc31)c1cccc(OC3O[C@H](CO)[C@@H](O)[C@H](O)[C@H]3O)c1C2=O (some centres not stated),2,-5,30,0,.,
O=C(CNC(=O)c1ccc([N+](=O)[O-])cc1)N/N=C\c1ccc(OC(=O)c2ccccc2)cc1,-4,5,22,0,.,
CC(C)(C)OC(=O)N1CCCC(C(=O)Nc2ccc(C(=O)NC3CC3)cc2)C1 (configuration not stated),168*,1,-2,0,3,MPTP swell DR=>100;MPTP cs DR=>80
CN1CCN(c2ccccc2NC(=O)c2ccc(OCc3ccccc3)cc2)CC1,78*,10,-6,1,-10,MPTP swell DR=9.4*;MPTP cs DR=>80
O=C(NCCc1ccc(F)cc1)Nc1ccc([N+](=O)[O-])cc1,82*,-26,-6,0,79*,
COc1ccccc1NC(=S)NCCC(c1ccccc1)c1ccccc1,30,.,-8,0,.,
Cn1c2c(c(=O)n(C)c1=O)C(C(F)(F)F)(C(F)(F)F)N=C(c1ccc(Cl)cc1)N2,99*,.,4,0,84*,
C=C(C)CSc1cc(C)c(C#N)c2nc3ccccc3n12,54*,8,18,0,56*,
O=C(CNc1cccc(S(=O)(=O)N2CCCC2)c1)Nc1ccc(C(F)(F)F)cc1,52*,-15,-4,3,85*,
O=C(NCCC(=O)N1CCN(S(=O)(=O)c2ccc(Cl)cc2)CC1)Nc1ccccc1,-3,-2,5,0,.,
N#Cc1ccccc1NC(=O)CSc1n[nH]c(=O)n1C1CC1,0,-5,3,0,.,
CCCCCCn1c(=O)c(Cc2ccccc2)c(O)c2ccccc21,58*,.,0,0,59*,
O=C(Nc1ccc(F)cc1)Nc1ccccc1N1CCCCC1,85*,9,-4,0,77*,
CC[C@]12c3[nH]c4cc(-c5ccco5)ccc4c3CCN1C(=O)[C@@H](CC(=O)NCC13CC4CC(CC(C4)C1)C3)C[C@@H]2C(=O)N1CCN(C(=O)C2CC2)CC1,-1,34,25,0,.,
CCC(C)[C@@H](NC(=O)OC(C)(C)C)c1nnc(S(=O)(=O)Cc2cccc(C)c2)o1 (some centres not stated),91*,18,-1,0,-4,
O=C(NCC(c1cccs1)N1CCOCC1)c1ccccc1NS(=O)(=O)c1ccc(Cl)c([N+](=O)[O-])c1 (configuration not stated),80*,.,9,0,77*,
O=C(C(=O)N1CCN(C(=O)c2ccco2)CC1)c1ccccc1,-1,.,.,0,.,
O=C(Nc1ccc2c(c1)OCCO2)C1c2ccccc2OCC(=O)N1CCc1c[nH]c2ccccc12 (configuration not stated),0,.,-2,0,.,
N#C/C(=C(/O)COc1ccc(Cl)cc1)c1nc2ccccc2s1,107*,13,5,0,90*,
CCOc1ccc(NC(=O)Nc2nc(SCC)ns2)cc1,97*,-15,5,0,79*,
SMILES,MPTP inh,H9c2 TAG inh,NadD block,aDG glyco act,Rh123 counter,others
O=C(NNc1c2ccccc2nc2ccccc12)c1ccccc1O,87*,.,25,0,43*,
O=C(CN1CCOCC1)NNC(=S)Nc1ccc(Cl)cc1,0,-4,-1,0,.,
CCOc1ccccc1N1CC(C(=O)N2CCOCC2)CC1=O (configuration not stated),-1,.,-1,0,.,
Cc1cc(-c2csc(NC(=O)c3ccc(=O)n(C)n3)n2)c(C)n1CC1CCCO1 (configuration not stated),1,-2,18,0,.,
N#C/C(=C\Nc1ccccc1O)c1nc2ccccc2o1,77*,.,-9,0,78*,
Cc1cccc(C(=O)Oc2ccccc2/C=N/Nc2ccc([N+](=O)[O-])cc2)c1,67*,.,1,0,78*,
COc1ccccc1C(=O)Nc1nnc(SCC(=O)NC2CCCC2)s1,3,4,-5,0,.,
CCC(CC)NC(=O)Nc1ccc(F)c(Cl)c1,71*,-17,3,0,84*,
Cc1cc(C)cc(Cn2cc(CN3CC(N4CCCCC4)CS3(=O)=O)nn2)c1 (configuration not stated),1,.,2,0,.,
CCn1c(SCC(=O)Nc2oc(-c3ccccc3)c(-c3ccccc3)c2C#N)nnc1-c1ccncc1,1,2,17,0,.,
CCOC(=O)C1=C(Nc2ccccc2)CC(C)(O)C(C(=O)OCC)C1c1ccc(Br)cc1 (configuration not stated),59*,.,-5,0,-4,MPTP swell DR=>100;MPTP cs DR=>80
COc1ccc(Cl)cc1NC(=O)COC(=O)Cc1cc(OC)c(OC)c(OC)c1,0,2,-1,0,.,
Cc1noc(NS(=O)(=O)c2ccc(NC(=O)Nc3ccc(Cl)c(Cl)c3)cc2)c1C,84*,11,2,0,75*,
COc1ccc(-c2ccc3c(c2)S(=O)(=O)c2cccc(C(=O)NC4CC4)c2C3=O)cc1OC,1,-20,3,0,.,
CCCCOc1ccc(C(=O)C(CN2CCOCC2)c2ccccc2)cc1 (configuration not stated),-4,48,-3,2,.,
COCCNC(=O)C1(C)Cc2c(-c3ccc4c(c3)OCO4)ccnc2O1 (configuration not stated),-1,5,3,0,.,
CC(=O)N1CCN(S(=O)(=O)c2cccc(C(=O)OCc3ccc(C(C)(C)C)cc3)c2)CC1,90*,-17,-11,2,90*,
CCc1nc2c(OCc3ccccc3C(=O)OC)cccn2c1N(C)C(=O)CC(C)C,1,-8,0,0,.,
S=C(NCc1cccnc1)Nc1ccc(Oc2ccccc2)cc1,69*,.,-1,1,60*,
O=C(NCc1ccccc1)C1CCC(=O)N(CCN2CCOCC2)C1 (configuration not stated),0,.,6,0,.,
CCC(NC(=O)c1ccc2nc(Cc3ccc(OC)cc3)oc2c1)c1ccncc1 (configuration not stated),66*,.,5,2,76*,
CC(=O)Nc1ccc(-c2ccnc3c2CC(C)(C(=O)NCc2ccc(F)c(F)c2)O3)cc1 (configuration not stated),1,21,-6,0,.,
CCn1nc(C)c(CNC(=O)c2cc(COc3ccc(F)cc3Cl)on2)c1C,53*,-10,-3,2,36*,
CN(C)CCNc1oc(COc2ccc(-c3ccccc3)cc2)nc1C#N,75*,.,-9,1,-18,MPTP swell DR=5.9*;MPTP cs DR=54*
CCOC(=O)C1=C(C)N=C2c3ccccc3C(=O)C2C1c1ccc(Cl)cc1 (configuration not stated),66*,.,-2,0,45*,
O=C(Nc1ccc(F)cc1)C(c1ccccc1)N1CCN(CC(=O)N2CCCC2)CC1 (configuration not stated),-1,-12,4,0,.,
O=C(COC(=O)COc1ccccc1[N+](=O)[O-])NCc1ccc2c(c1)OCO2,-1,-5,-5,0,.,
CCOC(=O)C1=C(COC(=O)c2ccc(OC)c(S(=O)(=O)N3CCOCC3)c2)NC(=O)NC1C (configuration not stated),-1,-4,4,0,.,

# Assay outcomes: PubChem BioAssay, Sanford-Burnham Center for Chemical Genomics
